# Key:
# Assay in all cases: SPOT peptide array binding signal intensity (averaged, normalized) (arbitrary units (background-subtracted, floor 0; scale differs between SH3 domains)); higher = stronger binding of the SH3 domain to the peptide
# AgAbp1 = target: AgAbp1
# Outline: (§1)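 Four yeast species supplied the SH3 domains, which were expressed as GST fusions in E. coli BL21(DE3) and purified on glutathione Sepharose. Incubation with cellulose membranes carrying synthetic 15-mer peptides, cysteines exchanged for serines, ran overnight at 4°C at 10 μg/ml in TBS-based blocking buffer. Binding signal is reported as normalized, background-subtracted spot intensity averaged over replicates, in arbitrary units not shared between domains.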
# AgBbc1 = target: AgBbc1
# Outline: as §1
# AgBem1-D1 = target: AgBem1-D1
# Outline: as §1
# AgBzz1-D1 = target: AgBzz1-D1
# Outline: as §1
# AgBzz1-D2 = target: AgBzz1-D2
# Outline: as §1
# AgCyk3 = target: AgCyk3
# Outline: as §1
# AgFus1 = target: AgFus1
# Outline: as §1
# AgHof1 = target: AgHof1
# Outline: as §1
# AgHse1 = target: AgHse1
# Outline: as §1
# AgLsb1 = target: AgLsb1
# Outline: as §1
# AgLsb4 = target: AgLsb4
# Outline: as §1
# AgMyo5 = target: AgMyo5
# Outline: as §1
# AgNbp2 = target: AgNbp2
# Outline: as §1
# AgRvs167 = target: AgRvs167
# Outline: as §1
# AgSho1 = target: AgSho1
# Outline: as §1
# AgSla1-D1-D2 = target: AgSla1-D1-D2
# Outline: as §1
# AgSla1-D3 = target: AgSla1-D3
# Outline: as §1
# CaAbp1-D1 = target: CaAbp1-D1
# Outline: as §1
# CaAbp1-D2 = target: CaAbp1-D2
# Outline: as §1
# CaBbc1 = target: CaBbc1
# Outline: as §1
# CaBem1-D1 = target: CaBem1-D1
# Outline: as §1
# CaBzz1-D1 = target: CaBzz1-D1
# Outline: as §1
# CaBzz1-D2 = target: CaBzz1-D2
# Outline: as §1
# CaCyk3 = target: CaCyk3
# Outline: as §1
# CaFus1 = target: CaFus1
# Outline: as §1
# CaHof1 = target: CaHof1
# Outline: as §1
# CaHse1 = target: CaHse1
# Outline: as §1
# CaLsb1 = target: CaLsb1
# Outline: as §1
# CaLsb4 = target: CaLsb4
# Outline: as §1
# CaMyo5 = target: CaMyo5
# Outline: as §1
# CaNbp2 = target: CaNbp2
# Outline: as §1
# CaRvs167 = target: CaRvs167
# Outline: as §1
# CaRvs167-3 = target: CaRvs167-3
# Outline: as §1
# CaSho1 = target: CaSho1
# Outline: as §1
# CaSla1-D1-D2 = target: CaSla1-D1-D2
# Outline: as §1
# CaSla1-D3 = target: CaSla1-D3
# Outline: as §1
# ScAbp1 = target: ScAbp1
# Outline: as §1
# ScBbc1 = target: ScBbc1
# Outline: as §1
# ScBem1-D1 = target: ScBem1-D1
# Outline: as §1
# ScBzz1-D1 = target: ScBzz1-D1
# Outline: as §1
# ScBzz1-D2 = target: ScBzz1-D2
# Outline: as §1
# ScCyk3 = target: ScCyk3
# Outline: as §1
# ScFus1 = target: ScFus1
# Outline: as §1
# ScHof1 = target: ScHof1
# Outline: as §1
# ScHse1 = target: ScHse1
# Outline: as §1
# ScLsb1 = target: ScLsb1
# Outline: as §1
# ScLsb2 = target: ScLsb2
# Outline: as §1
# ScLsb3 = target: ScLsb3
# Outline: as §1
# ScLsb4 = target: ScLsb4
# Outline: as §1
# ScMyo3 = target: ScMyo3
# Outline: as §1
# ScMyo5 = target: ScMyo5
# Outline: as §1
# ScNbp2 = target: ScNbp2
# Outline: as §1
# ScPex13 = target: ScPex13
# Outline: as §1
# ScRvs167 = target: ScRvs167
# Outline: as §1
# ScSho1 = target: ScSho1
# Outline: as §1
# ScSla1-D1-D2 = target: ScSla1-D1-D2
# Outline: as §1
# ScSla1-D3 = target: ScSla1-D3
# Outline: as §1
# SpAbp1-D1 = target: SpAbp1-D1
# Outline: as §1
# SpBbc1 = target: SpBbc1
# Outline: as §1
# SpBzz1-D1 = target: SpBzz1-D1
# Outline: as §1
# SpBzz1-D2 = target: SpBzz1-D2
# Outline: as §1
# SpCyk3 = target: SpCyk3
# Outline: as §1
# SpHof1 = target: SpHof1
# Outline: as §1
# SpHof1-2 = target: SpHof1-2
# Outline: as §1
# SpHof1-3 = target: SpHof1-3
# Outline: as §1
# SpHse1 = target: SpHse1
# Outline: as §1
# SpLsb1 = target: SpLsb1
# Outline: as §1
# SpLsb4 = target: SpLsb4
# Outline: as §1
# SpMyo1 = target: SpMyo1
# Outline: as §1
# SpNbp2 = target: SpNbp2
# Outline: as §1
# SpPex13 = target: SpPex13
# Outline: as §1
# SpRvs167 = target: SpRvs167
# Outline: as §1
# SpSla1-D1-D2 = target: SpSla1-D1-D2
# Outline: as §1
# SpSla1-D3 = target: SpSla1-D3
# Outline: as §1
binder,measurement,setting,value
TYNRTAFQIPGDQSI,SPOT peptide array binding signal intensity,AgAbp1,1
same,SPOT peptide array binding signal intensity,AgBbc1,≤ 0
same,SPOT peptide array binding signal intensity,AgBem1-D1,≤ 0
same,SPOT peptide array binding signal intensity,AgBzz1-D1,60
same,SPOT peptide array binding signal intensity,AgBzz1-D2,≤ 0
same,SPOT peptide array binding signal intensity,AgCyk3,≤ 0
same,SPOT peptide array binding signal intensity,AgFus1,0.5
same,SPOT peptide array binding signal intensity,AgHof1,3.5
same,SPOT peptide array binding signal intensity,AgHse1,≤ 0
same,SPOT peptide array binding signal intensity,AgLsb1,540
same,SPOT peptide array binding signal intensity,AgLsb4,≤ 0
same,SPOT peptide array binding signal intensity,AgMyo5,2.25
same,SPOT peptide array binding signal intensity,AgNbp2,≤ 0
same,SPOT peptide array binding signal intensity,AgRvs167,1
same,SPOT peptide array binding signal intensity,AgSho1,≤ 0
same,SPOT peptide array binding signal intensity,AgSla1-D1-D2,≤ 0
same,SPOT peptide array binding signal intensity,AgSla1-D3,1
same,SPOT peptide array binding signal intensity,CaAbp1-D1,≤ 0
same,SPOT peptide array binding signal intensity,CaAbp1-D2,≤ 0
same,SPOT peptide array binding signal intensity,CaBbc1,1
same,SPOT peptide array binding signal intensity,CaBem1-D1,≤ 0
same,SPOT peptide array binding signal intensity,CaBzz1-D1,60.5
same,SPOT peptide array binding signal intensity,CaBzz1-D2,43.5
same,SPOT peptide array binding signal intensity,CaCyk3,1
same,SPOT peptide array binding signal intensity,CaFus1,≤ 0
same,SPOT peptide array binding signal intensity,CaHof1,0.5
same,SPOT peptide array binding signal intensity,CaHse1,2.5
same,SPOT peptide array binding signal intensity,CaLsb1,207
same,SPOT peptide array binding signal intensity,CaLsb4,≤ 0
same,SPOT peptide array binding signal intensity,CaMyo5,≤ 0
same,SPOT peptide array binding signal intensity,CaNbp2,≤ 0
same,SPOT peptide array binding signal intensity,CaRvs167,2.33
same,SPOT peptide array binding signal intensity,CaRvs167-3,0.5
same,SPOT peptide array binding signal intensity,CaSho1,≤ 0
same,SPOT peptide array binding signal intensity,CaSla1-D1-D2,≤ 0
same,SPOT peptide array binding signal intensity,CaSla1-D3,1.5
same,SPOT peptide array binding signal intensity,ScAbp1,≤ 0
same,SPOT peptide array binding signal intensity,ScBbc1,2.5
same,SPOT peptide array binding signal intensity,ScBem1-D1,11
same,SPOT peptide array binding signal intensity,ScBzz1-D1,40
same,SPOT peptide array binding signal intensity,ScBzz1-D2,13.5
same,SPOT peptide array binding signal intensity,ScCyk3,≤ 0
same,SPOT peptide array binding signal intensity,ScFus1,≤ 0
same,SPOT peptide array binding signal intensity,ScHof1,≤ 0
same,SPOT peptide array binding signal intensity,ScHse1,≤ 0
same,SPOT peptide array binding signal intensity,ScLsb1,142
same,SPOT peptide array binding signal intensity,ScLsb2,661
same,SPOT peptide array binding signal intensity,ScLsb3,≤ 0
same,SPOT peptide array binding signal intensity,ScLsb4,11.5
same,SPOT peptide array binding signal intensity,ScMyo3,3
same,SPOT peptide array binding signal intensity,ScMyo5,8.5
same,SPOT peptide array binding signal intensity,ScNbp2,≤ 0
same,SPOT peptide array binding signal intensity,ScPex13,≤ 0
same,SPOT peptide array binding signal intensity,ScRvs167,≤ 0
same,SPOT peptide array binding signal intensity,ScSho1,≤ 0
same,SPOT peptide array binding signal intensity,ScSla1-D1-D2,≤ 0
same,SPOT peptide array binding signal intensity,ScSla1-D3,0.5
same,SPOT peptide array binding signal intensity,SpAbp1-D1,≤ 0
same,SPOT peptide array binding signal intensity,SpBbc1,0.5
same,SPOT peptide array binding signal intensity,SpBzz1-D1,70
same,SPOT peptide array binding signal intensity,SpBzz1-D2,≤ 0
same,SPOT peptide array binding signal intensity,SpCyk3,≤ 0
same,SPOT peptide array binding signal intensity,SpHof1,1.75
same,SPOT peptide array binding signal intensity,SpHof1-2,5.25
same,SPOT peptide array binding signal intensity,SpHof1-3,0.25
same,SPOT peptide array binding signal intensity,SpHse1,50.2
same,SPOT peptide array binding signal intensity,SpLsb1,17.5
same,SPOT peptide array binding signal intensity,SpLsb4,≤ 0
same,SPOT peptide array binding signal intensity,SpMyo1,2.75
same,SPOT peptide array binding signal intensity,SpNbp2,≤ 0
same,SPOT peptide array binding signal intensity,SpPex13,≤ 0
same,SPOT peptide array binding signal intensity,SpRvs167,0.333
same,SPOT peptide array binding signal intensity,SpSla1-D1-D2,≤ 0
same,SPOT peptide array binding signal intensity,SpSla1-D3,≤ 0
RKNRAPPQRPRFNRD,SPOT peptide array binding signal intensity,AgAbp1,958
same,SPOT peptide array binding signal intensity,AgBbc1,476
same,SPOT peptide array binding signal intensity,AgBem1-D1,438
same,SPOT peptide array binding signal intensity,AgBzz1-D1,256
same,SPOT peptide array binding signal intensity,AgBzz1-D2,154
same,SPOT peptide array binding signal intensity,AgCyk3,16
same,SPOT peptide array binding signal intensity,AgFus1,501
same,SPOT peptide array binding signal intensity,AgHof1,142
same,SPOT peptide array binding signal intensity,AgHse1,631
same,SPOT peptide array binding signal intensity,AgLsb1,230
same,SPOT peptide array binding signal intensity,AgLsb4,131
same,SPOT peptide array binding signal intensity,AgMyo5,6.5
same,SPOT peptide array binding signal intensity,AgNbp2,3290
same,SPOT peptide array binding signal intensity,AgRvs167,7
same,SPOT peptide array binding signal intensity,AgSho1,37
same,SPOT peptide array binding signal intensity,AgSla1-D1-D2,474
same,SPOT peptide array binding signal intensity,AgSla1-D3,52
same,SPOT peptide array binding signal intensity,CaAbp1-D1,924
same,SPOT peptide array binding signal intensity,CaAbp1-D2,998
same,SPOT peptide array binding signal intensity,CaBbc1,1240
same,SPOT peptide array binding signal intensity,CaBem1-D1,65.5
same,SPOT peptide array binding signal intensity,CaBzz1-D1,1760
same,SPOT peptide array binding signal intensity,CaBzz1-D2,1020
same,SPOT peptide array binding signal intensity,CaCyk3,342
same,SPOT peptide array binding signal intensity,CaFus1,758
same,SPOT peptide array binding signal intensity,CaHof1,0.75
same,SPOT peptide array binding signal intensity,CaHse1,149
same,SPOT peptide array binding signal intensity,CaLsb1,5.5
same,SPOT peptide array binding signal intensity,CaLsb4,698
same,SPOT peptide array binding signal intensity,CaMyo5,10.2
